Here are results for 8 compounds from PubChem BioAssay.

Experiment [1] is described as follows: compound effects on lung adenocarcinoma cell viability – A549, calcein-AM fluorescence, 48 h, basal, profiling panel (AID 1162). Note: test concentration not given here. The note with it: higher = more signal.
The nature of experiment [2]: compound effects on differentiated 3T3-L1 adipocyte viability – cell-based, 3T3-L1 adipocytes, calcein-AM fluorescence, 48 h, basal, profiling panel (AID 1163). Note: test concentration not given here. The note with it: 3T3-L1 adipocytes viability, higher = more signal.
A short description of experiment [3]: compound effects on hepatocellular carcinoma cell viability – HepG2, calcein-AM fluorescence, 48 h, basal, profiling panel (AID 1164). Note: test concentration not given here. As to conditions: higher = more signal.
A short description of experiment [4]: compound effects on multiple myeloma cell viability – MM1S, calcein-AM fluorescence, 48 h, basal, profiling panel (AID 1165). Note: test concentration not given here. As to conditions: higher = more signal.
A short description of experiment [5]: calcein-AM signal in unstimulated myeloma cells – cell-based, calcein-AM fluorescence, 48 h, PK04 Diversity Set, profiling panel (AID 1166).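 Note: cells grown under basal conditions without added stimulus; test concentration not given here.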 As to conditions: RPMI8226 myeloma viability, higher = more signal.
A short description of experiment [6]: JC-1 mitochondrial signal, unstimulated HepG2 cells – cell-based, JC-1 fluorescence, 24 h, 100 nL compound, profiling panel (AID 1167). Note: test concentration not given here. As to conditions: HepG2 mitochondrial potential, higher = more signal.
Experiment [7] is described as follows: JC-1 mitochondrial signal, unstimulated adipocytes – cell-based, JC-1 fluorescence, 3T3-L1 adipocytes, 24 h, 100 nL compound, profiling panel (AID 1168). Note: test concentration not given here. The note with it: JC-1 mitochondrial fluorescence, higher = more signal, called active from +8 up or from −8 down.
Experiment [8] can be described thus: JC-1 mitochondrial signal, unstimulated myeloma cells – cell-based, JC-1 fluorescence, RPMI8226, 24 h, 100 nL compound, profiling panel (AID 1169). Note: test concentration not given here. As to conditions: JC-1 mitochondrial potential fluorescence, higher = more signal.
Experiment [9] can be described thus: JC-1 mitochondrial signal, unstimulated MM1S myeloma – cell-based, JC-1 fluorescence, 24 h, 100 nL compound, profiling panel (AID 1170). Note: test concentration not given here. The note with it: MM1S mitochondrial potential, higher = more signal.
Experiment [10] is described as follows: resazurin metabolic signal in A549 cells – cell-based, resazurin fluorescence, 24 h, PK04 Diversity Set, profiling panel (AID 1171). Note: test concentration not given here. As to conditions: A549 viability, higher = more signal, called active from +8 up or from −8 down.
The nature of experiment [11]: resazurin metabolic signal in HepG2 cells – cell-based, resazurin fluorescence, 24 h, PK04 Diversity Set, profiling panel (AID 1172). Note: test concentration not given here. As to conditions: HepG2 viability, higher = more signal. (The colour change of resazurin is a common sign of viable cells or microbes.)
Experiment [12] can be described thus: budding yeast growth changes without added modifier – OD600, strain BY4716, 24 h, basal condition, primary screen (AID 1173). As to conditions: S. cerevisiae BY4716 growth, OD600, 24 h; higher = more signal, called active from +8 up or from −8 down.
A short description of experiment [13]: viability profiling in MM1S myeloma cells – cell-based, resazurin fluorescence, basal, 24 h, PK04 Diversity Set, profiling panel (AID 1174). Note: test concentration not given here. The note with it: higher = more signal, called active from +8 up or from −8 down.
Experiment [14] deals with Dihydroorotate dehydrogenase (quinone), mitochondrial (Plasmodium falciparum (isolate 3D7)) (UniProt Q08210). The experiment in a line: inhibition of P. falciparum DHODH – biochemical, C-terminal His tag, absorbance 600 nm, primary screen (AID 1175).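 Note: recombinant parasite enzyme with a five histidine tag at its C terminus; test concentration not given here.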 The note with it: PfDHODH enzyme, DCIP absorbance 600 nm; higher = more signal, called active from +8 up or from −8 down.
Sequence of Dihydroorotate dehydrogenase (quinone), mitochondrial (Plasmodium falciparum (isolate 3D7)) (Q08210 whole entry, looked up): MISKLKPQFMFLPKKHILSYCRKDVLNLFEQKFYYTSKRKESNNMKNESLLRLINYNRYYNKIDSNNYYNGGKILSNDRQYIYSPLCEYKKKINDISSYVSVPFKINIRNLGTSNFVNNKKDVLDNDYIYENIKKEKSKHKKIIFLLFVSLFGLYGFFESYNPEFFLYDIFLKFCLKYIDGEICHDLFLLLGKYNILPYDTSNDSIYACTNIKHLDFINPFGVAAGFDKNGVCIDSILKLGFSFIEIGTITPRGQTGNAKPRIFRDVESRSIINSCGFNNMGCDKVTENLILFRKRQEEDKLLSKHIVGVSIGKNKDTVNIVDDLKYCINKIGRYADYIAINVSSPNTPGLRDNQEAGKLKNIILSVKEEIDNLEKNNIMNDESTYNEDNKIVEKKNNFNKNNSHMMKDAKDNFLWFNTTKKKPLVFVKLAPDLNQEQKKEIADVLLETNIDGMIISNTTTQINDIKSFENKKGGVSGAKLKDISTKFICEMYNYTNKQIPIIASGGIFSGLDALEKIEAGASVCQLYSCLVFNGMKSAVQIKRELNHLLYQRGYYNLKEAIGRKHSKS
A short description of experiment [15]: inhibition of PAO1 biofilm formation – strain PAO1, LB-PBS medium, absorbance 600 nm, primary screen (AID 1176). Note: test concentration not given here. The note with it: P. aeruginosa PAO1 growth/biofilm, A600, 12 h; higher = more signal.
The nature of experiment [16]: growth modulation of vineyard yeast isolate – strain RM11-1a, OD600, basal, 24 h, primary screen (AID 1177).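 Note: cultures grown under basal conditions with no added stressor; test concentration not given here.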 As to conditions: S. cerevisiae RM11-1a growth, OD600, 24 h; higher = more signal, called active from +8 up or from −8 down.
The nature of experiment [17]: growth of efflux-deficient E. coli DRC39 – strain DRC39, OD650, 24 h, E. coli filamentation inducers, primary screen (AID 1178).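 Note: growth measured as culture turbidity by optical density at 650 nm; test concentration not given here.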 The note with it: E. coli DRC39 acrAB, higher = more signal, called active from +8 up or from −8 down.
Experiment [18] can be described thus: growth of efflux-deficient E. coli DRC39 – strain DRC39, OD650, 48 h, E. coli filamentation inducers, primary screen (AID 1179).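 Note: screen aims at cell division blockers that make cells filament.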 As to conditions: E. coli DRC39 delta-acrAB growth, higher = more signal, called active from +8 up or from −8 down.
Experiment [19] in a line: viability profiling in RPMI8226 myeloma cells – cell-based, resazurin fluorescence, basal, 24 h, PK04 Diversity Set, profiling panel (AID 1180).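 Note: RPMI8826 multiple myeloma cell line at 5000 cells per well; test concentration not given here.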 As to conditions: higher = more signal.
The target in experiment [20] is E3 ubiquitin-protein ligase XIAP (Homo sapiens) (UniProt P98170). The experiment in a line: small molecules binding XIAP protein – biophysical, small-molecule microarray, fluorescence 635 nm, primary screen (AID 1181).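 Note: score merges 667 nm emission and signal to noise over triplicate slides.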 The note with it: higher = more signal.
Sequence of E3 ubiquitin-protein ligase XIAP (Homo sapiens) (P98170 whole entry, looked up): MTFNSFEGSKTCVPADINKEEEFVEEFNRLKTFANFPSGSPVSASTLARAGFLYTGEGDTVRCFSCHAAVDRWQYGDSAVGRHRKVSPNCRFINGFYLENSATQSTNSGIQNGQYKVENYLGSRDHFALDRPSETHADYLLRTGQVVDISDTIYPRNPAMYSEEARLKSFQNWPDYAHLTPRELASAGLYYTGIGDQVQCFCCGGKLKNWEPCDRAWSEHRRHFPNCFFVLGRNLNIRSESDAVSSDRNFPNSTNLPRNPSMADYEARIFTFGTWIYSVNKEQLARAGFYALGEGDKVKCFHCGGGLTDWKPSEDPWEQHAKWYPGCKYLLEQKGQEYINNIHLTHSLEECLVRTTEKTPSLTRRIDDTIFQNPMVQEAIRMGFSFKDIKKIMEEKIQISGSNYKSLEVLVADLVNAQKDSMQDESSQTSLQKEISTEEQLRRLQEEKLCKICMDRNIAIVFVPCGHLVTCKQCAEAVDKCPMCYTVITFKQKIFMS

Active and inactive are the calls of the source. Unless noted, the rule behind the calls is not given here.

Take `CCN1C(=O)[C@H]2[C@H]3[C@H](O)[C@H](O)CC(=NOC[C@@H](O)COCc4ccco4)[C@H]3CC[C@H]2C1=O`: the z-score was -0.199 in [1]; 0.47 in [2]; -0.0911 in experiment [3]; 0.133 in [4]; -0.229 in experiment [5]; -0.326 in [6]. Moreover, the z-score was -0.128 (inactive) in [7]; 0.545 in [8]; 0.905 in experiment [9]; -0.45 (inactive) in experiment [10]; -0.92 in experiment [11]; -0.54 (inactive) in experiment [12]. Moreover, the z-score in experiment [13] is -0.809 (inactive); in experiment [15], -0.425 (inactive); in [16], -0.178 (inactive); in experiment [17] it was -0.0557 (inactive); in experiment [18], 0.322 (inactive); in experiment [19], -1.23. For the same compound, the figures for the composite z-score in experiment [14] and in [20] were -0.164 (inactive) and -0.0948, respectively.

In the case of `CCN1C(=O)[C@H]2[C@H]3[C@H](O)[C@H](O)CC(=NO[C@@H](C)c4cc(-c5c(C)cc(C)cc5C)no4)[C@@H]3CC[C@H]2C1=O`, the z-score in experiment [1] is 0.165; in experiment [2] it was 0.335; in experiment [3] it was -0.401; in experiment [4], -0.807; in [5], -1.14; in experiment [6], -1.38. In addition, the z-score is -3.4 (inactive) in [7]; 0.473 in experiment [8]; -0.176 in experiment [9]; 0.296 (inactive) in experiment [10]; 0.0416 in experiment [11]; -2.13 (inactive) in [12]. For the same compound, the z-score was -0.69 (inactive) in [13]; 0.0646 (inactive) in experiment [15]; 0.0564 (inactive) in experiment [16]; 0.767 (inactive) in experiment [17]; 0.596 (inactive) in [18]; -0.835 in experiment [19]. For the same compound, the composite z-score in experiment [14] is -0.126 (inactive); in experiment [20] it was -0.102.

In the case of `O=C1C[C@@H](O)[C@@H](O)[C@@H]2[C@@H]3C(=O)N(C4CCCCC4)C(=O)[C@@H]3CC[C@@H]12`, the z-score is 0.112 in [1]; 0.0679 in experiment [2]; 0.236 in experiment [3]; -0.0357 in [4]; 0.313 in experiment [5]; 0.0325 in experiment [6]. Also, the z-score in [7] is -0.907 (inactive); in [8], 0.0121; in experiment [9], -0.377; in experiment [10] it was -0.732 (inactive); in experiment [11] it was -0.432; in [12] it was 0.133 (inactive). Besides, the z-score in experiment [13] was -0.262 (inactive); in [15] it was -1.13 (inactive); in [16], 0.356 (inactive); in experiment [17], -0.574 (inactive); in experiment [18], -0.354 (inactive); in experiment [19], -0.27. Also, the composite z-score in experiment [14] is -0.506 (inactive); in [20], 0.333.

Take `CC(=O)OC[C@H]1O[C@H](CC=NOC[C@@H](O)[C@H]2O[C@@H]3OC(C)(C)O[C@@H]3[C@H]2O)C=C[C@@H]1OC(C)=O`: the z-score in experiment [1] is 0.873; in experiment [2] it was -1; in experiment [3], -0.188; in experiment [4], 0.494; in [5], -0.594; in experiment [6] it was 0.218. For the same compound, the z-score in [7] was 0.555 (inactive); in experiment [8], 0.632; in [9], -0.527; in experiment [10], 0.0766 (inactive); in experiment [11] it was 0.287; in experiment [12] it was 0.933 (inactive). The z-score in [13] was -1.15 (inactive); in [15], -0.124 (inactive); in experiment [16], 1.08 (inactive); in [17], 0.644 (inactive); in experiment [18], -0.717 (inactive); in experiment [19] it was -0.754. In addition, the composite z-score was 0.189 (inactive) in experiment [14] and 0.013 in experiment [20].

For the compound `COC(=O)[C@H](C)NC(=O)CCC1CC(OC(=O)NCc2cccc3ccccc23)CC2(CCCC(COC(=O)NCCc3ccccc3OC)O2)O1` (stereo not given in full), the z-score in [1] is -0.932; in experiment [2] it was -1.02; in [3] it was -1.44; in experiment [4], -3.38; in experiment [5] it was -1.79; in experiment [6] it was -0.525. In addition, the z-score in experiment [7] was -0.309 (inactive); in [8], 0.179; in experiment [9], -1.33; in [10], 0.642 (inactive); in experiment [11] it was -0.0725; in experiment [12], 0.526 (inactive). The z-score in experiment [13] is -0.232 (inactive); in experiment [15], 0.639 (inactive); in [16], 1.61 (inactive); in experiment [17], 0.642 (inactive); in experiment [18], -0.0569 (inactive); in [19] it was -0.472. Besides, the composite z-score in [14] is 0.325 (inactive); in experiment [20], 0.0932.

With `CC(CCN1CCc2nc(-c3ccccc3)c(-c3ccccc3)cc2C1)=NO[C@@H](C)c1cc(-c2c(C)cc(C)cc2C)no1`, the z-score in experiment [1] was -0.826; in [2], 0.998; in experiment [3], 0.321; in [4], -0.494; in [5], -1.25; in [6], 2.47. Besides, the z-score in experiment [7] was -1.15 (inactive); in experiment [8] it was -0.535; in experiment [9], -1.62; in experiment [10] it was 0.235 (inactive); in experiment [11] it was -0.377; in experiment [12], -1.7 (inactive). In addition, the z-score in [13] is 0.553 (inactive); in experiment [15], -0.634 (inactive); in experiment [16], -0.482 (inactive); in experiment [17] it was -1.04 (inactive); in [18] it was -1.01 (inactive); in experiment [19], 0.812. Moreover, the composite z-score was -2.15 (inactive) in experiment [14] and -0.209 in [20].

`CCO[C@H](c1cc(OC)cc([N+](=O)[O-])c1OC)[C@H](C)[C@@H](OC)[C@H](C)C=CCC(=O)OC`: the z-score in experiment [1] is 0.207; in experiment [2] it was -0.402; in [3] it was 0.513; in experiment [4], 0.0601; in experiment [5], 0.824; in [6] it was -0.524. Moreover, the z-score in experiment [7] was -0.476 (inactive); in experiment [8], -0.441; in [9], -0.236; in experiment [10] it was 0.319 (inactive); in experiment [11] it was -0.467; in [12], -0.435 (inactive). For the same compound, the z-score in experiment [13] was 0.149 (inactive); in experiment [15], -0.303 (inactive); in experiment [16], -0.147 (inactive); in [17], -0.508 (inactive); in experiment [18], -0.17 (inactive); in experiment [19] it was 0.0951. The composite z-score is 0.189 (inactive) in experiment [14] and 0.1 in [20].

Take `O=C1CCCC=C1C(O)c1ccc([N+](=O)[O-])cc1` (stereo not given): the z-score in experiment [1] is -0.419; in [2] it was -0.388; in experiment [3], -0.0678; in experiment [4], -0.629; in experiment [5] it was 0.372; in [6], -0.614. Moreover, the z-score is -0.0489 (inactive) in [7]; 0.566 in experiment [8]; 0.502 in experiment [9]; -0.258 (inactive) in experiment [10]; -0.426 in [11]; -0.851 (inactive) in [12]. Further, the z-score in experiment [13] was -0.57 (inactive); in [15], -0.47 (inactive); in experiment [16], -0.66 (inactive); in experiment [17], 0.47 (inactive); in [18] it was 0.4 (inactive); in experiment [19], -0.865. Moreover, the composite z-score in experiment [14] was -0.42 (inactive); in [20], -0.0019.
